# Source: PubChem (National Center for Advancing Translational Sciences (NCATS))
# HCMV inh: inhibitors of human cytomegalovirus. HFF cells, HCMV-luciferase reporter, 72 h; hits give low values. activity change, negative = inhibition, % at 57.5 µM. 410,000 tested, 4.5% active; in the data active = activity change below about -60%; inconclusive = no clear call, values can overlap the other calls; inactive = above about -39%
#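 Two-dose cell screen: HFF monolayers treated with compounds and infected with luciferase-expressing HCMV at 1 PFU/cell, 72 h at 37C, then lysed for luciferase measurement.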
# HCV inh: HCV inhibition; Huh7.5.1 HCVcc-Cre infection, luciferase reporter, 44 h; Potency, µM (doses to about 41.8 µM), inactives show at the highest dose activity change, negative = inhibition, actives largely listed as inhibitors; 340,000 tested, 3.4% active; note: potency is the fitted concentration of half-maximal effect
#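 1,000 cells/well; 4 h culture; + compound; + HCVcc-Cre (~0.5 moi); 44 h; luciferase substrate, RT 15 min; read 15 sec.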
# FMDV inh: foot and mouth disease virus antiviral activity; 410,000 tested, 1.2% active; FMDV antiviral cell-based qHTS; Potency, µM (titrated, usually from 57.9 µM), for the others: top-dose activity change, negative = inhibition, most hits filed as inhibitors; calls by dose curve; tested in HEK293T cells; note: read-out not given here; potency is the fitted concentration of half-maximal effect; nearly all actives have a fitted effect of over 45% in size
# VACV mCherry inh: vaccinia inhibition (mCherry reporter) | Vaccinia virus mCherry reporter infection, fluorescence | Potency, µM (highest dose often 36.5 µM), without a hit: at the highest dose activity change, negative = inhibition, hits mostly inhibitors | 310,000 tested, 0.63% active | AID 720579; calls by dose curve; tested in A549 cells; note: potency is the fitted concentration of half-maximal effect; nearly all actives have a fitted effect of over 35% in size
# VACV Venus inh: inhibitors of vaccinia virus (Venus reporter). Vaccinia virus Venus reporter expression, fluorescence. Potency, µM (series often up to 36.5 µM), for inactives: top-dose activity change, negative = inhibition, most hits filed as inhibitors. 330,000 tested, 0.46% active. AID 720580; calls by dose curve; tested in A549 cells; note: potency is the fitted concentration of half-maximal effect; nearly all actives have a fitted effect of over 30% in size
# Sm TGR inh: S. mansoni TGR enzyme inhibition; purified TGR, DTNB reduction, TNB absorbance 405 nm; AID 485364; Q962Y6; Potency, µM (titrated, usually from 114 µM), inactives show top-dose activity change, negative = inhibition, most hits filed as inhibitors; 360,000 tested, 3% active; note: potency is the fitted concentration of half-maximal effect; nearly all actives have a fitted effect of over 60% in size
#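 First, TGR (20 nM dispensed) and NADPH were mixed with compound. Second, a 15 min room-temperature incubation followed. Third, further NADPH and then DTNB were added to start the reaction. Finally, TNB absorbance was monitored kinetically.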
# * marks the source's active call; other numbers are inactive results; i = inactive; u = inconclusive; x = not tested or not shown. Hits are enriched below; roughly 9.3% of the tested compounds scored in any of these assays. Unless noted, calls come from the whole dose curve; as a rule, active = well fitted curve in the direction sought with a large enough effect; inconclusive = small, poorly fitted or top-dose-only effect, or another doubt; inactive = no such curve, though single readings can be large; an effect the other way counts as inactive or inconclusive. % is set by controls: 0 for no effect and ±100 for the full control effect.
SMILES,HCMV inh,HCV inh,FMDV inh,VACV mCherry inh,VACV Venus inh,Sm TGR inh
O=C(NC1CCN(Cc2ccccc2)CC1)c1ccccc1,-9,-1%,-16%,x,x,0%
COc1ccccc1NC(=O)COc1ccc(Br)cc1CO,27,-5%,-18%,x,x,44%
COC(CNC(=O)c1ccc(N2CCC3(CC2)OCCO3)c([N+](=O)[O-])c1)OC,4,-8%,-6%,-14%,-5%,-13%
CN(C(=O)c1cccc(NC(=O)Cc2ccc(NC(=O)C3CCN(C(=O)CCc4ccccc4)CC3)cc2)c1)C1CC1,4,u,-14%,i,0%,x
CC(C)c1ccc(CNc2nc(NCC3CC3)nc3ccsc23)cc1,-62*,x,u,2%,-27%,x
Cc1ccc(-c2cc(C(=O)N/N=C/c3ccc([N+](=O)[O-])o3)c3ccccc3n2)o1,-21,11µM*,-17%,u,u,40µM*
O=C(NNC(=O)c1nn(-c2ccc(F)cc2)ccc1=O)c1ccc(Cl)cc1,-8,5%,-5%,i,0%,6%
CCC1CCCCN1CCCNC(=O)C(C)n1nc(C)c2sc3ccccc3c2c1=O (stereo unspecified),-30,u,-11%,x,x,0%
COC(=O)[C@@]1(C(C)C)N=C(c2cc(OC)c(OC)c(OC)c2)[C@]2(O1)C(=O)N(C)c1ccc(Cl)cc12,-13,x,-22%,8%,-9%,x
Cc1ccc(C)c(Cn2cnc3c(cnn3C(C)(C)C)c2=O)c1,u,u,0%,x,-18%,15%
COc1ccc(Nc2nc(-c3ccncc3)nc3ccccc23)cc1,-9,6.3µM*,-27%,-10%,-21%,-12%
Cc1nn(C)c(Oc2ccccc2)c1CCNS(=O)(=O)c1ccc(Cl)cc1,-75*,10µM*,-13%,u,u,4%
CCN1CCN(Cc2c(O)ccc3c2O/C(=C\C=C\c2ccccc2)C3=O)CC1,u,u,-12%,87%,56%,35µM*
CC1CCc2sc(C(=O)NCC(C)(C)N3CCOCC3)cc2C1 (stereo unspecified),-19,10%,0%,-26%,-20%,-15%
CC1=CC(C)(C)N2C(=O)C(=Nc3ccc(O)cc3)c3cccc1c32,u,u,-15%,u,-1%,10µM*
C=CCc1ccccc1OCC(O)CNC1CCCC1 (stereo unspecified),0,-11%,-4%,x,x,2%
CCOc1ccc(N(CC(=O)Nc2ccccc2CC)S(=O)(=O)c2c(C)noc2C)cc1,-91*,x,-7%,-28%,u,0%
COc1ccc2c(c1)C(NC(C)=O)CCc1cc(OC)c(OC)c(OC)c1-2 (stereo unspecified),-67*,-9%,-17%,-10%,u,x
Cc1c(C(=O)N2CCOCC2)sc(NC(=O)CCl)c1C#N,u,-9%,-9%,-5%,9%,40µM*
CCN(CC(=O)NC(C)(C)C)Cc1nc2c(Br)cc(Br)cc2c(=O)[nH]1,0,u,u,-19%,-11%,3%
N=c1c2c(n(Cc3ccc(Br)cc3)c3c1CCC3)CCCC2,-95*,u,40µM*,x,x,-7%
Nc1[nH]c(C(=O)c2ccccc2)c(-c2cccc3ccccc23)c1C(=O)NCc1ccccc1,-8,x,-27%,-10%,-6%,x
Cc1ccc(Cl)cc1NS(=O)(=O)c1ccc(N2CCCCS2(=O)=O)cc1,0,x,11µM*,-20%,-20%,0%
Cn1nnnc1SC1CC(=O)N(c2ccccc2)C1=O (stereo unspecified),10,23%,1%,i,4%,1.6µM*
O=C(NCCc1ccc(O)c(O)c1)C1COc2ccccc2O1 (stereo unspecified),u,u,11%,i,4%,4.5µM*
Cc1ccc(C(c2cc(Br)ccc2O)N2CCSCC2)cc1 (stereo unspecified),47,10%,-20%,i,-5%,1%
CCN(CC)C(=O)c1ccc(S(=O)(=O)N2CCC(c3nc4ccccc4s3)CC2)cc1,-96*,2.5µM*,x,-10%,u,0%
CCOC(=O)N1CCN(S(=O)(=O)c2ccc(C(=O)Nc3sc4c(c3C(=O)OC)CCN(C)C4)cc2)CC1,-62*,u,-12%,-5%,u,0%
Cc1ccc2cc(C=C(C#N)C#N)c(Cl)nc2c1,31,u,32µM*,-19%,24%,2.8µM*
Cc1cccc(-n2c(C)cc(C=C(C#N)C#N)c2C)c1,21,6%,-14%,-3%,-9%,-10%
